{
  "source": "paper PMC8384837",
  "about": "“Expanding the binding specificity for RNA recognition by a PUF domain”",
  "experiment_in_all_cases": "yeast three-hybrid, YBZ-1, SC-Leu-His + 0.5 mM 3-AT, 4 days",
  "conditions_in_all_cases": "tags: N-Gal4 AD-HA kept; label: inside an RPR1-promoter hybrid RNA with tandem MS2 sites; ssRNA",
  "key": {"[1]": {"biological_target": "PUM1 PUF domain R3-WWG (Homo sapiens, UniProt Q14671 828-1176, C935W;R936W;Q939G)", "procedure,_shortened": "(§1)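 The interaction score is the logarithmic change in variant frequency from input to selection. It uses log2, with a pseudocount of 1 for absent variants, and frequencies came from PCR-amplified, Illumina-sequenced repeat regions. The libraries were Pumilio-1 PUF domains randomized at the three base-contacting residues per repeat, co-expressed with matching RNA elements in strain YBZ-1 (LexA–MS2 coat fusion, HIS3 reporter). Plating lasted four days on SC-Leu (input) or SC-Leu-His + 0.5 mM 3-AT (selection).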"}, "[2]": {"biological_target": "PUM1 PUF domain R5-SIS (Homo sapiens, UniProt Q14671 828-1176, C1007S;R1008I;Q1011S)", "procedure,_shortened": "as §1"}, "[3]": {"biological_target": "PUM1 PUF domain R1-NRR (Homo sapiens, UniProt Q14671 828-1176, S863N;Q867R)", "procedure,_shortened": "as §1"}, "[4]": {"biological_target": "PUM1 PUF domain R1-MVR (Homo sapiens, UniProt Q14671 828-1176, S863M;R864V;Q867R)", "procedure,_shortened": "as §1"}, "[5]": {"biological_target": "PUM1 PUF domain R5-DHV (Homo sapiens, UniProt Q14671 828-1176, C1007D;R1008H;Q1011V)", "procedure,_shortened": "as §1"}, "[6]": {"biological_target": "PUM1 PUF domain R5-RAC (Homo sapiens, UniProt Q14671 828-1176, C1007R;R1008A;Q1011C)", "procedure,_shortened": "as §1"}, "[7]": {"biological_target": "PUM1 PUF domain R5-HRL (Homo sapiens, UniProt Q14671 828-1176, C1007H;Q1011L)", "procedure,_shortened": "as §1"}, "[8]": {"biological_target": "PUM1 PUF domain R5-SPC (Homo sapiens, UniProt Q14671 828-1176, C1007S;R1008P;Q1011C)", "procedure,_shortened": "as §1"}, "[9]": {"biological_target": "PUM1 PUF domain R4-NWP (Homo sapiens, UniProt Q14671 828-1176, H972W;Q975P)", "procedure,_shortened": "as §1"}, "[10]": {"biological_target": "PUM1 PUF domain R4-DYR (Homo sapiens, UniProt Q14671 828-1176, N971D;H972Y;Q975R)", "procedure,_shortened": "as §1"}, "[11]": {"biological_target": "PUM1 PUF domain R4-EYI (Homo sapiens, UniProt Q14671 828-1176, N971E;H972Y;Q975I)", "procedure,_shortened": "as §1"}, "[12]": {"biological_target": "PUM1 PUF domain R5-MRN (Homo sapiens, UniProt Q14671 828-1176, C1007M;Q1011N)", "procedure,_shortened": "as §1"}, "[13]": {"biological_target": "T1, PUM1 PUF domain R6-SFS (Homo sapiens, UniProt Q14671 828-1176, N1043S;Y1044F;Q1047S)", "T1 sequence": "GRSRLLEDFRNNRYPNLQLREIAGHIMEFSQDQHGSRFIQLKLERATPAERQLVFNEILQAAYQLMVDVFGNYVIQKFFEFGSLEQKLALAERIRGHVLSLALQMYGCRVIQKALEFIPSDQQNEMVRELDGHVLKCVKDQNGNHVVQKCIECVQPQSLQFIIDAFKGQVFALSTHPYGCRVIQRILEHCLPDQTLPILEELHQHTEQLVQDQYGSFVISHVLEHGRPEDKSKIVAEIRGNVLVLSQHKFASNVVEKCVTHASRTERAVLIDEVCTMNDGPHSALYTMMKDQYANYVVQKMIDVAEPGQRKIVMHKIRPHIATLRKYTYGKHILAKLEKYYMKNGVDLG", "procedure,_shortened": "as §1"}, "[14]": {"biological_target": "PUM1 PUF domain R3-YFG (Homo sapiens, UniProt Q14671 828-1176, C935Y;R936F;Q939G)", "procedure,_shortened": "as §1"}, "[15]": {"biological_target": "PUM1 PUF domain R8-KRR (Homo sapiens, UniProt Q14671 828-1176, N1122K;Y1123R;Q1126R)", "procedure,_shortened": "as §1"}, "[16]": {"biological_target": "T2, PUM1 PUF domain R6-NWP (Homo sapiens, UniProt Q14671 828-1176, Y1044W;Q1047P)", "T2 sequence": "T1 sequence with S216N, F217W, S220P", "procedure,_shortened": "as §1"}, "[17]": {"biological_target": "T3, PUM1 PUF domain R6-IWR (Homo sapiens, UniProt Q14671 828-1176, N1043I;Y1044W;Q1047R)", "T3 sequence": "T1 sequence with S216I, F217W, S220R", "procedure,_shortened": "as §1"}, "[18]": {"biological_target": "T4, PUM1 PUF domain R6-VWQ (Homo sapiens, UniProt Q14671 828-1176, N1043V;Y1044W)", "T4 sequence": "T1 sequence with S216V, F217W, S220Q", "procedure,_shortened": "as §1"}, "[19]": {"biological_target": "PUM1 PUF domain R8-RSR (Homo sapiens, UniProt Q14671 828-1176, N1122R;Y1123S;Q1126R)", "procedure,_shortened": "as §1"}, "[20]": {"biological_target": "PUM1 PUF domain R4-GPQ (Homo sapiens, UniProt Q14671 828-1176, N971G;H972P)", "procedure,_shortened": "as §1"}},
  "note": "Numbering of substitutions follows the chain as printed.",
  "data": [
    {"sequence": "GGCUAGAACUAGUGGAUCCCCCGGCGCCCGGCGGCUCGAGCCCGGGUAAGUGUAAGUAGUCUGCAUGCCGCCGGGCGCCAUGCCUGCAGGUCGACUCUAGAAAACAUG", "values": [
      {"measurement": "binding signal", "setting": "[1]", "result": "4.28 log2 enrichment (interaction score)"}
    ]},
    {"sequence": "GGCUAGAACUAGUGGAUCCCCCGGCGCCCGGCGGCUCGAGCCCGGGUAAGUGUGAAUAGUCUGCAUGCCGCCGGGCGCCAUGCCUGCAGGUCGACUCUAGAAAACAUG", "values": [
      {"measurement": "binding signal", "setting": "[2]", "result": "3.76 log2 enrichment (interaction score)"}
    ]},
    {"sequence": "GGCUAGAACUAGUGGAUCCCCCGGCGCCCGGCGGCUCGAGCCCGGGUAAGUGUAAAUUGUCUGCAUGCCGCCGGGCGCCAUGCCUGCAGGUCGACUCUAGAAAACAUG", "values": [
      {"measurement": "binding signal", "setting": "[3]", "result": "2.34 log2 enrichment (interaction score)"},
      {"measurement": "binding signal", "setting": "[4]", "result": "1.71 log2 enrichment (interaction score)"}
    ]},
    {"sequence": "GGCUAGAACUAGUGGAUCCCCCGGCGCCCGGCGGCUCGAGCCCGGGUAAGUGUCAAUAGUCUGCAUGCCGCCGGGCGCCAUGCCUGCAGGUCGACUCUAGAAAACAUG", "values": [
      {"measurement": "binding signal", "setting": "[5]", "result": "3.11 log2 enrichment (interaction score)"},
      {"measurement": "binding signal", "setting": "[6]", "result": "3.54 log2 enrichment (interaction score)"},
      {"measurement": "binding signal", "setting": "[7]", "result": "2.78 log2 enrichment (interaction score)"}
    ]},
    {"sequence": "GGCUAGAACUAGUGGAUCCCCCGGCGCCCGGCGGCUCGAGCCCGGGUAAGUGUAAUUAGUCUGCAUGCCGCCGGGCGCCAUGCCUGCAGGUCGACUCUAGAAAACAUG", "values": [
      {"measurement": "binding signal", "setting": "[1]", "result": "4.2 log2 enrichment (interaction score)"}
    ]},
    {"sequence": "GGCUAGAACUAGUGGAUCCCCCGGCGCCCGGCGGCUCGAGCCCGGGUAAGUGUUAAUAGUCUGCAUGCCGCCGGGCGCCAUGCCUGCAGGUCGACUCUAGAAAACAUG", "values": [
      {"measurement": "binding signal", "setting": "[5]", "result": "4.07 log2 enrichment (interaction score)"},
      {"measurement": "binding signal", "setting": "[7]", "result": "4.98 log2 enrichment (interaction score)"},
      {"measurement": "binding signal", "setting": "[8]", "result": "2.48 log2 enrichment (interaction score)"}
    ]},
    {"sequence": "GGCUAGAACUAGUGGAUCCCCCGGCGCCCGGCGGCUCGAGCCCGGGUAAGUGUAUAUAGUCUGCAUGCCGCCGGGCGCCAUGCCUGCAGGUCGACUCUAGAAAACAUG", "values": [
      {"measurement": "binding signal", "setting": "[9]", "result": "2.37 log2 enrichment (interaction score)"},
      {"measurement": "binding signal", "setting": "[10]", "result": "6.18 log2 enrichment (interaction score)"},
      {"measurement": "binding signal", "setting": "[11]", "result": "3.01 log2 enrichment (interaction score)"}
    ]},
    {"sequence": "GGCUAGAACUAGUGGAUCCCCCGGCGCCCGGCGGCUCGAGCCCGGGUAAGUGUAAAUAGUCUGCAUGCCGCCGGGCGCCAUGCCUGCAGGUCGACUCUAGAAAACAUG", "values": [
      {"measurement": "binding signal", "setting": "[12]", "result": "3.24 log2 enrichment (interaction score)"},
      {"measurement": "binding signal", "setting": "[13]", "result": "4.67 log2 enrichment (interaction score)"},
      {"measurement": "binding signal", "setting": "[14]", "result": "4.07 log2 enrichment (interaction score)"},
      {"measurement": "binding signal", "setting": "[5]", "result": "3.41 log2 enrichment (interaction score)"},
      {"measurement": "binding signal", "setting": "[15]", "result": "3.15 log2 enrichment (interaction score)"},
      {"measurement": "binding signal", "setting": "[16]", "result": "2.64 log2 enrichment (interaction score)"},
      {"measurement": "binding signal", "setting": "[17]", "result": "6.32 log2 enrichment (interaction score)"},
      {"measurement": "binding signal", "setting": "[6]", "result": "0.59 log2 enrichment (interaction score)"},
      {"measurement": "binding signal", "setting": "[10]", "result": "1.4 log2 enrichment (interaction score)"}
    ]},
    {"sequence": "GGCUAGAACUAGUGGAUCCCCCGGCGCCCGGCGGCUCGAGCCCGGGUAAGUGAAAAUAGUCUGCAUGCCGCCGGGCGCCAUGCCUGCAGGUCGACUCUAGAAAACAUG", "values": [
      {"measurement": "binding signal", "setting": "[18]", "result": "8.55 log2 enrichment (interaction score)"},
      {"measurement": "binding signal", "setting": "[17]", "result": "1.61 log2 enrichment (interaction score)"}
    ]},
    {"sequence": "GGCUAGAACUAGUGGAUCCCCCGGCGCCCGGCGGCUCGAGCCCGGGUAAGUGUAAAUCGUCUGCAUGCCGCCGGGCGCCAUGCCUGCAGGUCGACUCUAGAAAACAUG", "values": [
      {"measurement": "binding signal", "setting": "[3]", "result": "3.87 log2 enrichment (interaction score)"},
      {"measurement": "binding signal", "setting": "[4]", "result": "2.85 log2 enrichment (interaction score)"}
    ]},
    {"sequence": "GGCUAGAACUAGUGGAUCCCCCGGCGCCCGGCGGCUCGAGCCCGGGUAAGUGGAAAUAGUCUGCAUGCCGCCGGGCGCCAUGCCUGCAGGUCGACUCUAGAAAACAUG", "values": [
      {"measurement": "binding signal", "setting": "[16]", "result": "2.26 log2 enrichment (interaction score)"}
    ]},
    {"sequence": "GGCUAGAACUAGUGGAUCCCCCGGCGCCCGGCGGCUCGAGCCCGGGUAAGCGUAAAUAGUCUGCAUGCCGCCGGGCGCCAUGCCUGCAGGUCGACUCUAGAAAACAUG", "values": [
      {"measurement": "binding signal", "setting": "[19]", "result": "2.47 log2 enrichment (interaction score)"},
      {"measurement": "binding signal", "setting": "[15]", "result": "5.14 log2 enrichment (interaction score)"}
    ]},
    {"sequence": "GGCUAGAACUAGUGGAUCCCCCGGCGCCCGGCGGCUCGAGCCCGGGUAAGUGUACAUAGUCUGCAUGCCGCCGGGCGCCAUGCCUGCAGGUCGACUCUAGAAAACAUG", "values": [
      {"measurement": "binding signal", "setting": "[20]", "result": "2.42 log2 enrichment (interaction score)"},
      {"measurement": "binding signal", "setting": "[10]", "result": "6.53 log2 enrichment (interaction score)"}
    ]}
  ]
}
